# RE007 growth inh = less growth of the S. pombe RE007 Vpr strain; 360,000 compounds, 0.21% hits; Potency, µM (titrated, usually from 92.2 µM), inactives show at the highest dose activity change, negative = less growth, hits mostly inhibitors; S. pombe RE007 Vpr strain, BacTiter-Glo ATP luminescence, 24 h; active means well fitted falling curve with a large enough effect; inconclusive means small, poorly fitted or top-dose-only effect; inactive means no such curve, though single readings can be large or run the other way; further: nearly all actives have a fitted effect of over 50% in size
#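 Fission yeast RE007 carrying one integrated HIV-1 vpr copy, seeded at OD 0.01 in PMG+AL medium with 23 nL pinned compound. Grown 24 h at 30 degrees; viability read by BacTiter-Glo luminescence after 5 min.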
# Sm TGR inh = S. mansoni TGR enzyme inhibition; purified TGR, DTNB reduction, TNB absorbance 405 nm; Potency, µM (highest dose often 114 µM), inactives show top-dose activity change, negative = inhibition, usual class: inhibitors; 360,000 compounds, 3% hits; further: nearly all actives have a fitted effect of over 60% in size
#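 TGR 20 nM + NADPH 100 uM (dispensed conc.), cpd preinc 15 min RT; start with NADPH (500 uM addition) then DTNB (15 mM addition). Kinetic TNB absorbance, 405 nm filter. Four-parameter Hill fit across titration.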
# AmpC detergent = inhibitors of E. coli AmpC beta-lactamase with detergent. P00811. AmpC hydrolysis of nitrocefin, absorbance 480 nm, 0.01% Triton. Potency, µM (doses to about 114 µM), inactives show at the top dose activity change, negative = inhibition, actives largely listed as inhibitors. 370,000 compounds, 0.041% hits;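 further: 0% = no-compound wells and -100% = no-enzyme wells; nearly all actives have a fitted effect of over 25% in size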
# Target sequence (P00811 whole entry, looked up): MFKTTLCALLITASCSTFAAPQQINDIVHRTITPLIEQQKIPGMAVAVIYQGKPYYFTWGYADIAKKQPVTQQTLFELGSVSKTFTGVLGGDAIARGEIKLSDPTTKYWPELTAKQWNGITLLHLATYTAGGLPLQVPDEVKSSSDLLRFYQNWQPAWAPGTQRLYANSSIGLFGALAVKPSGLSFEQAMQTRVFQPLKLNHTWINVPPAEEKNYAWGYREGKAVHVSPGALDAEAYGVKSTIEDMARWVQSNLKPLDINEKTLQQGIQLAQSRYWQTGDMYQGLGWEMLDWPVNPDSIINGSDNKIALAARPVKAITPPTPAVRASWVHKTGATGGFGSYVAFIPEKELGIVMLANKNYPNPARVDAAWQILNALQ
#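 20 mM phosphate pH 7.0 + 0.01% (detergent screen) or 0.0001% Triton X-100; 5.3 nM AmpC reagent; cpd preinc 15 min RT; nitrocefin (800 uM stock) to start; A480 q20 s × 4 min; Activity was normalised to no-enzyme and no-compound control wells.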
# AmpC inh no detg = AmpC beta-lactamase inhibition without detergent; P00811; AmpC nitrocefin hydrolysis, absorbance 480 nm, 0.0001% Triton; Potency, µM (highest dose often 57.1 µM), for the others: at the highest dose activity change, negative = inhibition, actives largely listed as inhibitors; 330,000 compounds, 0.52% hits;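 further: plate controls were no compound for no effect and no enzyme for full effect; nearly all actives have a fitted effect of over 20% in size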
#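 AmpC (5.3 nM in the dispensed reagent) in 20 mM phosphate pH 7.0 with 0.01% (detergent screen) or 0.0001% Triton X-100 was preincubated with compounds for 15 min at room temperature. Nitrocefin was then added from an 800 uM solution, and hydrolysis was followed at 480 nm.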
# AMA1-RON2 inh = disrupts binding of P. falciparum AMA1 to RON2; AlphaScreen AMA1-biotinylated RON2 peptide binding; Potency, µM (series often up to 58.2 µM), inactives show top-dose activity change, negative = inhibition, hits mostly inhibitors; 360,000 compounds, 0.2% hits; AID 720542;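 further: 0% = vehicle wells and -100% = peptide control; nearly all actives have a fitted effect of over 45% in size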
#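 AMA1 (3D7) with his tag at 25 nM final met compounds first, then biotinylated RON2 peptide at 25 nM; detection used donor plus acceptor beads, 10 µg/mL apiece, read by AlphaScreen after 30 min at room temperature.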
# * hit, by the source's call; ? = inconclusive; . = not tested or not shown; [ ] = another dose, or the depositor's remark. An excerpt weighted towards active compounds, which were near 3.2% of everything screened. Unless noted, the call rests on the fitted dose curve; in most records, active means well fitted curve in the direction sought with a large enough effect; inconclusive means small, poorly fitted or top-dose-only effect, or another doubt; inactive means no such curve, though single readings can be large; an effect the other way counts as inactive or inconclusive. Unless noted, on the % scale 0 is the no-effect control and ±100 the full control effect; potency means the concentration at half of the fitted maximal effect.
SMILES,RE007 growth inh,Sm TGR inh,AmpC detergent,AmpC inh no detg,AMA1-RON2 inh
CN(C)c1ccc(C=C2C=C(c3ccccc3)OC2=O)cc1,-20%,.,.,.,8.9µM*
COC(=O)c1ccccc1NC(=O)c1nc(S(=O)(=O)Cc2ccccc2)ncc1Cl,0%,2.8µM*,-4%,-17%,0%
C=CCC(O)(CCN1CCCCC1)c1ccccc1 (centres undefined),3%,25µM*,-8%,-18%,-4%
O=C(C(Cc1ccccc1)N1C(=O)C2C3C=CC(C3)C2C1=O)N1CCCCCC1 (centres undefined),2%,79µM*,1%,.,14%
CCc1ccc(NC(=O)CSc2c(C)cnc3c2c(=O)n(C)c(=O)n3C)cc1,.,6%,1%,.,.
CC(C)CN1CCN(Cc2cn(C)c3ccccc23)CC1CCO (centres undefined),-5%,89µM*,-13%,-10%,1%
CCC12CN3CC(CC)(CN(C1)C3c1cc(Br)ccc1OC)C2=O (centres undefined),.,3%,14%,.,.
CC1CCC(NC(=O)C2(C)CCC(=O)N2Cc2cccnc2)CC1 (centres undefined),4%,0%,?,45µM*,-6%
O=C(O)c1cccc(Nc2ccc([N+](=O)[O-])c3nonc23)c1,-18%,-28%,-10%,-17%,?
O=C(CC1Oc2ccccc2NC1=O)NC1CC1 (centres undefined),.,79µM*,0%,-17%,.
C=CCn1c(O)c(C=NCCN2CCNCC2)c(=O)[nH]c1=O,18%,0%,-9%,-21%,15%
CN(C)c1ccc(C=c2c3ccccc3n3c2cc(-c2ccc(Cl)cc2)[n+]3C)cc1,?,.,.,.,18µM*
CSc1nc(Nc2ccc(C)cc2)c(C#N)c(-c2ccccc2)n1,.,-1%,2%,.,.
Cn1cccc1C1C(C#N)=C(N)OC2=C1C(=O)CC(C)(C)C2 (centres undefined),-14%,-11%[57.1 µM],3%,-3%,10%
O=C(Nc1ccccc1)c1ccc(-c2ccccc2Cl)o1,-5%,-2%,?,-12%,-7%
CCc1ccc(NC2CC(=O)N(c3ccc(OC)cc3OC)C2=O)cc1 (centres undefined),-11%,35µM*,?,-22%,-13%
COc1ccc(NC(=O)Cn2c(=O)n(CCc3ccccc3)c(=O)c3c4c(sc32)CCCC4)cc1,.,-2%,-2%,.,.
COc1cccc(C2CC(c3ccc(Cl)cc3)Nc3nc(N)nn32)c1 (centres undefined),10%,-9%,-12%,37%,0%
N#CCCCN1C(=O)C(=C(C#N)C#N)c2ccccc21,-3%,2.5µM*,5%,-3%,5%
c1ccc(N=Nc2ccc3cccccc2-3)cc1,-26%,.,.,.,4.5µM*
NS(=O)(=O)c1ccc2c(c1)C(=NO)c1cc(S(N)(=O)=O)ccc1-2,-1%,3%,-13%,-17%,-1%
Nc1c(Cl)ncnc1N/N=C/c1cccnc1,-3%,50µM*,4%,-14%,-12%
O=C(O)c1[nH]c2ccc(Cl)cc2c1CC(=O)N1CCN(C(=O)c2ccco2)CC1,-1%,22µM*,-13%,-26%,-2%
CCOC(=O)N1CCN(c2cc(NCCO)c([N+](=O)[O-])c3nonc23)CC1,4%,-4%,?,-11%,-3%
O=c1c2ccccc2nc(-c2ccco2)n1Cc1ccccc1,-8%,50µM*,-10%,.,-4%
COc1ccc(-c2nc3ccc(C)cn3c2CC(C)(C)C)cc1OC,-29%,.,.,.,-20%
O=C1CC(C(=O)Nc2ccc(C(=O)N3CCOCC3)cc2)C2(CCCCC2)O1 (centres undefined),-2%,-18%,3%,5µM*,-2%

# Screening results as filed in PubChem BioAssay.
